# Data as given in PubChem BioAssay (NCI).
# The panel holds about 79,000 compounds, 15% with a hit somewhere; the sample as a whole holds those more often. A number with no mark means an inactive call. No stated cut-off is given here; in the data, active means growth inhibition above about 70%; inactive means the rest.
# Assay: NCI Yeast Anticancer Drug Screen. Data for the rad50 strain (AID 155);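 further: 0% = growth of vehicle-only cultures of the same strain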
# Details: S. cerevisiae rad50 strain growth inhibition; at 50.0 µM; stronger effect = higher value
# In short: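 Cells are treated with compound, grown, and their growth is then scored against vehicle-only cultures of the same repair-deficient yeast strain.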
row,SMILES,growth inhibition [%]
1,CCCCCN1C(=O)N=NC1=S,4.65
2,CCOC(=O)NC(=O)c1cn(CCCOC(=O)CCCCCCCCCCC(=O)OCCCn2cc(C(=O)NC(=O)OCC)c(=O)n(C)c2=O)c(=O)n(C)c1=O,-22.3
3,Cc1cc2[nH]c3ccccc3n2c(=O)c1N=Nc1ccccc1,3.1
4,COc1c(OC2OC(CO)C(O)C(O)C2O)cc2occ(-c3ccc4c(c3)OCO4)c(=O)c2c1O (stereo not drawn),23.6
5,[O-][N+](=Nc1ccccc1Cl)c1ccccc1Cl,44
6,O=C(c1ccccc1)c1cccc2c1ccc1ccccc12,13.4
7,CC1(O)Oc2c(cc(C(C)(C)C)cc2C(C)(C)C)C1=O (stereo not drawn),17.4
8,[Mn+2].[NH-]CC(=O)NC(Cc1ccccc1)C(=O)O.[NH-]CC(=O)NC(Cc1ccccc1)C(=O)O (stereo not drawn),-15.5
9,CCCc1ccccc1[N+](=O)[O-],0.25
10,c1csc(-c2cc(-c3ccsc3)c(-c3cccs3)s2)c1,-46.6
11,NC(=O)c1cccnc1,15.1
12,Cc1ccc([N+](=O)[O-])cc1N=C=O,-38.5
13,CC1=NNC(c2ccco2)C1 (stereo not drawn),10.2
14,CCOC(=O)c1nc2c(Cl)c3ncccc3cc2[nH]c1=O,20.6
15,COc1ccccc1C(=O)N/N=C/c1ccccc1Cl,4.25
16,C=C(CC/C=C\CO)[Si](C)(C)C,-10.5
17,C=C(S(=O)(=O)CC)S(=O)(=O)CC,28.9
18,Cc1ccc2cccc(N)c2n1,21.4
